mHTT-CaM PPI inh: disrupts binding of mutant huntingtin to calmodulin. P42858. AlphaScreen His-mHTT/GST-CaM binding, luminescence. inhibition, % at 15 µM. 3.6% of 190,000 active;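 further: 0% = both proteins with DMSO and 100% = one protein alone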
Pf apPOL block: Pf-apPOL DNA polymerase inhibition; AID 1794808; 0.25% of 210,000 active; inhibition, % at 10 µM; Recombinant Pf-apPOL, molecular beacon fluorescence, 1.5 h
The depositor's hits bear a star. Compounds with a hit are over-represented: about 3.6% of the library has one in this group of screens. No stated cut-off is given here; in the data, active means inhibition above about 50%; inactive means the rest.

For COc1ccc(C2CC(C(F)(F)F)n3nc(C(=O)NCc4ccccc4)c(Cl)c3N2)cc1 (configuration not stated) the results were mHTT-CaM PPI inh 4 and Pf apPOL block -1.
Screening O=C(CN1C(=O)/C(=C/c2ccccc2)Sc2ccccc21)NCc1ccccn1 returned mHTT-CaM PPI inh 72* and Pf apPOL block -8.
Screening Cc1noc(C)c1C1CCCN1C(=O)c1cc(-c2ccccc2Cl)on1 (configuration not stated) returned mHTT-CaM PPI inh 2 and Pf apPOL block -1.
`Cc1ccc(-n2cc(C(=O)N3CCCC3)c3ccccc3c2=O)cc1C` gave mHTT-CaM PPI inh 10 and Pf apPOL block -6.
`CC(=O)N1CCC2(CC1)N=C(c1cc(Cl)ccc1O)CC(c1ccc(F)cc1)N2` (configuration not stated) gave mHTT-CaM PPI inh 100* and Pf apPOL block -3.
Screening O=C(Nc1nnc(-c2ccsc2)o1)c1cc(-c2ccccc2)on1 returned mHTT-CaM PPI inh -4 and Pf apPOL block -228.
CCCC(=O)NC(c1ccc(F)cc1)c1ccc2cccnc2c1O (configuration not stated) was read as mHTT-CaM PPI inh 100* and Pf apPOL block 2.
For O=C1CCC(=O)N1c1nc2n(n1)C(c1ccccc1)C=C(c1ccc(Cl)cc1)N2 (configuration not stated) the results were mHTT-CaM PPI inh 77* and Pf apPOL block 10.
Screening CC(C)CCNC(=O)C1(C)CCC(=O)N1Cc1ccccc1F (configuration not stated) returned mHTT-CaM PPI inh -10 and Pf apPOL block 1.
Screening CC(C)N1Cc2cc(C(=O)NCC3CCCCC3)sc2C1 returned mHTT-CaM PPI inh 18 and Pf apPOL block -1.
CCOc1cc(C(Nc2ccccn2)c2ccc3cccnc3c2O)ccc1O (configuration not stated) was read as mHTT-CaM PPI inh 100* and Pf apPOL block -12.
COC(=O)c1cc(Nc2ccc3c(c2)OCO3)c2cccc(F)c2n1 was read as mHTT-CaM PPI inh 51* and Pf apPOL block -3.
`COc1ccc(-c2csc(N)n2)c(OC)c1` gave mHTT-CaM PPI inh 21 and Pf apPOL block 0.
For COc1ccc2ncc(C#N)c(N3CCC(C(=O)N4CCCCC4)CC3)c2c1 the results were mHTT-CaM PPI inh -2 and Pf apPOL block -4.
`CN1CCN(c2ccc([N+](=O)[O-])cc2C(=O)N2CCOCC2)CC1` gave mHTT-CaM PPI inh -3 and Pf apPOL block -14.
For COc1ccc(CC(=O)N2CCCC2COc2ccc(C(=O)N3CCCC3)cc2)cc1 (configuration not stated) the results were mHTT-CaM PPI inh 10 and Pf apPOL block 2.
Cc1ccc(N2C(=O)CC(NC3CCN(Cc4ccccc4)CC3)C2=O)cc1 (configuration not stated) was read as mHTT-CaM PPI inh -6 and Pf apPOL block -2.
C=CCc1ccccc1OCC(O)CN1CCN(c2ccccc2)CC1 (configuration not stated) was read as mHTT-CaM PPI inh 74* and Pf apPOL block -1.
`CCN(CC)C(=O)CNC(=O)c1nn(-c2ccc(OC)c(OC)c2)c(=O)c2ccccc12` gave mHTT-CaM PPI inh 9 and Pf apPOL block -8.
O=C(Nc1ccc(F)c(Cl)c1)/C(=C\c1ccc2c(c1)OCO2)NC(=O)c1ccccc1Cl was read as mHTT-CaM PPI inh -5 and Pf apPOL block -2.
`CCNC(=O)C1CC(c2ccc(F)c(C)c2)CN(C(=O)c2ccccc2)C1` (configuration not stated) gave mHTT-CaM PPI inh 93* and Pf apPOL block -4.
Screening Cc1ccnc(SCC(=O)Nc2ccccc2)n1 returned mHTT-CaM PPI inh 0 and Pf apPOL block -3.
Screening COC[C@H]1CCCN1c1ccc2c(c1)O[C@H](COCc1ccccc1)CN([C@@H](C)c1ccccc1)S2(=O)=O returned mHTT-CaM PPI inh 1 and Pf apPOL block 0.
`CC(O)(CNC(=O)C1(c2cccs2)CCCC1)C1CC1` (configuration not stated) gave mHTT-CaM PPI inh -22 and Pf apPOL block 5.
Screening O=C(Cn1cnc([N+](=O)[O-])n1)Nc1cc(Oc2ccc(F)cc2)cc([N+](=O)[O-])c1 returned mHTT-CaM PPI inh 29 and Pf apPOL block 0.
CCCc1cc(=O)n(-c2ccc([N+](=O)[O-])cc2)[nH]1 was read as mHTT-CaM PPI inh 52* and Pf apPOL block -1.
For COc1ccc(/C=C/C(=O)Nc2nc(N)n(-c3ccccc3)n2)cc1 the results were mHTT-CaM PPI inh 23 and Pf apPOL block -11.
COc1ccc(C)cc1NC(=O)C1CCCN(c2cnn(C)c(=O)c2)C1 (configuration not stated) was read as mHTT-CaM PPI inh 53* and Pf apPOL block -8.
`COc1ccc(N2COc3ccc4c(c3C2)OC(=Cc2ccc(OC)c(OC)c2)C4=O)cc1` gave mHTT-CaM PPI inh 31 and Pf apPOL block 5.

Assay outcomes from PubChem.
